# Source: PubChem BioAssay
# Active and inactive are the calls of the source.
# Tests used:
# [1] = E. coli DRC41 culture turbidity changes, primary screen, E. coli filamentation inducer project, strain DRC41, OD650, 48 h (AID 1152);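 also: E. coli MC1000 strain DRC41 lacking acrAB efflux pump and sulA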; conditions: E. coli DRC41 (acrAB sulA), higher = more signal, called active from +8 up or from −8 down
# [2] = small-molecule binders of probe aLefty1, primary screen, biochemical, small-molecule microarray, 635/667 nm fluorescence (AID 1153); conditions: higher = more signal;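 also: score merges spot fluorescence with signal-to-noise ratio from the scanned slide images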
# [3] = PSAC antagonists in infected red cells, primary screen, cell-based, P. falciparum Indochina, OD700, 1 h (AID 1154); conditions: P. falciparum Indochina infected RBC osmotic lysis, higher = more signal, called active from +8 up or from −8 down
# [4] = PSAC antagonists in infected red cells, primary screen, cell-based, P. falciparum Indochina, OD700, 2 h (AID 1155);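 also: lysis reports solute entry through the parasite surface anion channel PSAC; channel blockers reduce lysis of infected cells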; conditions: P. falciparum Indochina infected erythrocytes, osmotic lysis OD700; higher = more signal, called active from +8 up or from −8 down
# [5] = osmotic lysis modulators in infected erythrocytes, primary screen, PSAC antagonist project, cell-based, P. falciparum Indochina, OD700, 3 h (AID 1156); conditions: higher = more signal, called active from +8 up or from −8 down
# [6] = PSAC antagonists in infected red cells, primary screen, cell-based, P. falciparum Indochina, OD700, 18 h (AID 1157); conditions: P. falciparum Indochina infected erythrocytes, osmotic lysis OD700, 18 h; higher = more signal, called active from +8 up or from −8 down
# [7] = modulators of S6 phosphorylation in cells, primary screen, cell-based, A549, cytoblot, luminescence, serum-stimulated (AID 1158); conditions: A549 phospho-S6 cytoblot, 5 h, higher = more signal;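 also: serum-stimulated A549 lung adenocarcinoma cells; signal is phosphorylated S6 detected by cytoblot immunostaining with HRP secondary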
# [8] = target: NADPH oxidase 2 (Homo sapiens) (UniProt P04839); assay: NOX2-dependent H2O2 signal modulators, primary screen, NOX inhibitor project, cell-based, HEK293-NOX2, PMA-stimulated, Amplex Red fluorescence (AID 1159); conditions: 45 min, higher = more signal, called active from +8 up or from −8 down; also: test concentration not given here
# Sequence of NADPH oxidase 2 (Homo sapiens) (P04839 whole entry, looked up): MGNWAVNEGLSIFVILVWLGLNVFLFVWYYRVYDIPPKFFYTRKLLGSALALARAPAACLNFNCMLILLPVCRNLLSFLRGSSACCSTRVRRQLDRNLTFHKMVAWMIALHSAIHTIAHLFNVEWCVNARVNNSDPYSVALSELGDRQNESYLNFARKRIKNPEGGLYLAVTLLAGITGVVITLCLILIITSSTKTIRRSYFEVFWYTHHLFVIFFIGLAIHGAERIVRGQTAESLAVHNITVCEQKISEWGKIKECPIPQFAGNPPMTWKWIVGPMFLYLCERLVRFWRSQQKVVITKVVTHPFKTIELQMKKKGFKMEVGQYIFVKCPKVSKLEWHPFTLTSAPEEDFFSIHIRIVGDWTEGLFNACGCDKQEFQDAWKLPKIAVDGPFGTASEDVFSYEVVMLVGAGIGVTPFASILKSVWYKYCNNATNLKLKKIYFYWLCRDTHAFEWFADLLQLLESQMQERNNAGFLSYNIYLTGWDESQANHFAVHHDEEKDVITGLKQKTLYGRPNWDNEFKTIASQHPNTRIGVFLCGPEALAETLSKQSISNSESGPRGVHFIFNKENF
# [9] = target: NADPH oxidase 4 (Homo sapiens) (UniProt Q9NPH5); assay: NOX4-dependent H2O2 signal modulators, primary screen, NOX inhibitor project, cell-based, HEK293-NOX4, tetracycline-induced, Amplex Red fluorescence (AID 1160); conditions: 45 min, higher = more signal, called active from +8 up or from −8 down
# Sequence of NADPH oxidase 4 (Homo sapiens) (Q9NPH5 whole entry, looked up): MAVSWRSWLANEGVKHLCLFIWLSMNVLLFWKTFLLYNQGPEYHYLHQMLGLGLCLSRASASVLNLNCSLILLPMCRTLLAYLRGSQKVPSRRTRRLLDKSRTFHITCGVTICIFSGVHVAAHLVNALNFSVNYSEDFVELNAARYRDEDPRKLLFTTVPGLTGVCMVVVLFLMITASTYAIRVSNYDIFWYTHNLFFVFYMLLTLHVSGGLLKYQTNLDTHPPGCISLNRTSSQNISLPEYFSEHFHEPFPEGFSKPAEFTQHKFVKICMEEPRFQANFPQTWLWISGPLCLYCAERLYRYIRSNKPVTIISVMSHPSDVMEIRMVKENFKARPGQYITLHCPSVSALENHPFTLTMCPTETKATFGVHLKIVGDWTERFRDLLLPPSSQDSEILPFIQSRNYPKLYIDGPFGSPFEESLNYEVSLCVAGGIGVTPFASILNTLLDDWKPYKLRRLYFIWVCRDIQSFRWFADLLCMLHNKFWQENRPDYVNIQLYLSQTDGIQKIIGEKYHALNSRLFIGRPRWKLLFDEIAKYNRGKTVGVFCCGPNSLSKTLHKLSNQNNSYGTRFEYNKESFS
# [10] = target: NADPH oxidase 5 (Homo sapiens) (UniProt Q96PH1); assay: NOX5-dependent H2O2 signal modulators, primary screen, NOX inhibitor project, cell-based, HEK293-NOX5, Amplex Red fluorescence (AID 1161); conditions: HEK293-NOX5, ionomycin, 45 min, higher = more signal
# Sequence of NADPH oxidase 5 (Homo sapiens) (Q96PH1 whole entry, looked up): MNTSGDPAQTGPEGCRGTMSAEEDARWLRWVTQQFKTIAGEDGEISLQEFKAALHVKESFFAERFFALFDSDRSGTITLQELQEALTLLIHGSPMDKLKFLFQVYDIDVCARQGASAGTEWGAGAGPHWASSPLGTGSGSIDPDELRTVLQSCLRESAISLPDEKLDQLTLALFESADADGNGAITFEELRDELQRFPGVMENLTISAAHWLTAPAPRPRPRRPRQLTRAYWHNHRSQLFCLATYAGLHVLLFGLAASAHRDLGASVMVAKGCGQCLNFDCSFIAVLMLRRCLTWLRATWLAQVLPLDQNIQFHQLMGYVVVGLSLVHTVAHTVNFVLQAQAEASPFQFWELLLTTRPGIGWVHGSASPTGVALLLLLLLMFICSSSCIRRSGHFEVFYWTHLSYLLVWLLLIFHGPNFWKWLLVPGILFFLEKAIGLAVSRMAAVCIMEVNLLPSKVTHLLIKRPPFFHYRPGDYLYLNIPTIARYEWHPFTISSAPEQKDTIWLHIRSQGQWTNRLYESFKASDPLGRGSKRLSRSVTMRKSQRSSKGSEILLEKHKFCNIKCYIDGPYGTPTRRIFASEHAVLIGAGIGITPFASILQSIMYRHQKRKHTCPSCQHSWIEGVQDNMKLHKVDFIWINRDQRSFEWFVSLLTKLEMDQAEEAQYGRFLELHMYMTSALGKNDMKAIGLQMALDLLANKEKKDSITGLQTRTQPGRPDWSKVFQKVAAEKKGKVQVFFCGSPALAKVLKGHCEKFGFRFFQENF
# [11] = A549 cell viability effects, profiling panel, calcein-AM fluorescence, 48 h, basal (AID 1162); conditions: higher = more signal; also: test concentration not given here
# [12] = adipocyte viability effects, profiling panel, cell-based, 3T3-L1 adipocytes, calcein-AM fluorescence, 48 h, basal (AID 1163); conditions: 3T3-L1 adipocytes viability, higher = more signal; also: test concentration not given here
# [13] = HepG2 cell viability effects, profiling panel, calcein-AM fluorescence, 48 h, basal (AID 1164); conditions: higher = more signal; also: test concentration not given here
# [14] = MM1S cell viability effects, profiling panel, calcein-AM fluorescence, 48 h, basal (AID 1165); conditions: higher = more signal;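 also: viability of MM1S multiple myeloma cells under basal unstimulated conditions; test concentration not given here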
# [15] = basal RPMI8226 viability, no added stimulus, profiling panel, cell-based, calcein-AM fluorescence, 48 h, PK04 Diversity Set (AID 1166); conditions: RPMI8226 myeloma viability, higher = more signal;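 also: cells grown under basal conditions without added stimulus; test concentration not given here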
# [16] = basal HepG2 mitochondrial membrane potential changes, profiling panel, cell-based, JC-1 fluorescence, 24 h, 100 nL compound (AID 1167); conditions: higher = more signal; also: test concentration not given here
# [17] = basal 3T3-L1 adipocyte mitochondrial potential changes, profiling panel, cell-based, JC-1 fluorescence, 3T3-L1 adipocytes, 24 h, 100 nL compound (AID 1168); conditions: JC-1 mitochondrial fluorescence, higher = more signal, called active from +8 up or from −8 down; also: test concentration not given here
# [18] = basal RPMI8226 mitochondrial membrane potential changes, profiling panel, cell-based, JC-1 fluorescence, 24 h, 100 nL compound (AID 1169); conditions: RPMI8226 myeloma, JC-1 mitochondrial potential fluorescence, higher = more signal; also: test concentration not given here
# [19] = basal MM1S mitochondrial membrane potential changes, profiling panel, cell-based, JC-1 fluorescence, 24 h, 100 nL compound (AID 1170); conditions: higher = more signal; also: test concentration not given here
# [20] = A549 lung cancer cell viability effects, profiling panel, resazurin fluorescence, 24 h, PK04 Diversity Set (AID 1171); conditions: higher = more signal, called active from +8 up or from −8 down; also: test concentration not given here
SMILES,z-score [1],composite z-score [2],z-score [3],z-score [4],z-score [5],z-score [6],z-score [7],z-score [8],z-score [9],z-score [10],z-score [11],z-score [12],z-score [13],z-score [14],z-score [15],z-score [16],z-score [17],z-score [18],z-score [19],z-score [20]
Cc1ccc(S[C@]2(C(=O)NCc3ccccc3)CC(=O)N(Cc3ccccc3)[C@@H]2c2ccc(CO)cc2)cc1,-1.24 (inactive),-0.188,1.27 (inactive),0.115 (inactive),-0.376 (inactive),-0.234 (inactive),0.0768,-1.51 (inactive),0.494 (inactive),-0.189,0.778,0.147,0.0772,-0.195,-0.615,-0.452,0.645 (inactive),0.0195,-0.172,-0.114 (inactive)
C=CC[C@@H](OC(=O)Nc1ccc(OC)cc1)c1ccc(O)c2ccccc12,0.122 (inactive),-0.0615,3.63 (inactive),0.661 (inactive),-0.335 (inactive),0.279 (inactive),0.229,-6.06 (inactive),-1.69 (inactive),-0.308,-0.28,0.316,-2,-2.96,-4.3,-3.28,-1.55 (inactive),-0.992,-2.18,-0.67 (inactive)
CC(C)OC(=O)CC(=O)CC(O)c1ccc(C#N)cc1 (stereo not given),0.567 (inactive),0.213,1.96 (inactive),-0.344 (inactive),-0.745 (inactive),-1.79 (inactive),1.02,0.574 (inactive),-0.518 (inactive),-0.252,0.633,0.612,1.01,0.526,-0.116,0.615,0.497 (inactive),-0.0971,-1.44,0.617 (inactive)
Cc1ccc(S[C@]2(C(=O)NCCN3CCOCC3)CC(=O)N(Cc3cc(C(F)(F)F)cc(C(F)(F)F)c3)[C@@H]2c2ccc(CO)cc2I)cc1,0.288 (inactive),0.0742,2.66 (inactive),-0.599 (inactive),-1.61 (inactive),-1.68 (inactive),0.704,2.05 (inactive),-0.995 (inactive),3.01,0.356,0.712,-0.554,-2.1,-1.92,-0.168,-0.227 (inactive),-0.2,-1.57,0.36 (inactive)
CCCCC=C[C@@H](NC(=O)c1ccco1)c1ccccc1,-1.24 (inactive),0.0701,1.02 (inactive),0.941 (inactive),-0.279 (inactive),0.813 (inactive),0.782,-0.226 (inactive),0.76 (inactive),1.01,-1.08,-0.872,0.264,-0.499,-1.16,0.989,0.0899 (inactive),0.112,-1.05,0.335 (inactive)
CC(C)C[C@@H]1NC(=O)[C@H]2C[C@@H](C(=O)NCCCCCNC(=O)CS)[C@@H](c3cccc(OCCO)c3)N2C1=O,-0.586 (inactive),-0.0511,2.59 (inactive),0.505 (inactive),-0.47 (inactive),0.327 (inactive),-0.592,2.16 (inactive),1.21 (inactive),0.93,0.546,-0.206,-0.158,-1.11,-0.768,-0.0747,-0.362 (inactive),0.565,0.975,0.276 (inactive)
COc1ccc([Si](C)(C)[C@@H]2[C@@H](CCn3cc([C@H](O)c4ccccc4)nn3)O[C@]3(C(=O)N(Cc4cccc(N5CCOC5=O)c4)c4ccccc43)[C@H]2C)cc1,1 (inactive),-0.328,26.3 (active),12.8 (active),1.33 (inactive),1.68 (inactive),0.324,-0.662 (inactive),2.29 (inactive),1.84,1.6,-0.392,1.31,-2.15,0.274,1.84,2.73 (inactive),-0.671,-0.0958,0.181 (inactive)
[N-]=[N+]=Nc1ccccc1[C@@H]1OC(c2ccc(OCCCO)cc2)=N[C@]1(CCS(=O)(=O)c1ccccc1)C(=O)N1CCOCC1,0.325 (inactive),0.701,30.4 (active),25.4 (active),0.736 (inactive),6.38 (inactive),-0.444,-1.54 (inactive),1.47 (inactive),1.47,1.53,0.293,1.33,0.0503,-0.908,0.431,0.406 (inactive),-0.746,-0.799,-0.549 (inactive)
CCOC(=O)C[C@H]1[C@H](OC(=O)c2ccccc2-c2ccccc2)[C@@H](NC(=O)c2ccc3ccccc3c2)c2cc(OCCCO)ccc2N1C(=O)c1ccc2ccccc2n1,0.0514 (inactive),-0.193,4.5 (inactive),0.759 (inactive),-0.62 (inactive),0.452 (inactive),-0.429,0.349 (inactive),1.08 (inactive),0.803,0.135,0.487,-0.0645,-0.957,-0.442,0.732,2.16 (inactive),-0.337,-0.615,0.735 (inactive)
